Measurements as given in PubChem BioAssay (NCATS).
Records with an inconclusive call do not appear. Calls of active or inactive are those of the source. Calls come from the whole dose curve; as a rule, active = well fitted curve in the direction sought with a large enough effect; inconclusive = small, poorly fitted or top-dose-only effect, or another doubt; inactive = no such curve, though single readings can be large; an effect the other way counts as inactive or inconclusive.

Experiments:
[1] = Quantitative High-Throughput drug screen in 47 multiple myeloma cell lines against the NCATS MIPE library collection: KMS12PE_JCRB cell viability assay (AID 1918972); note: nearly all actives have a fitted effect of over 30% in size; note: potency is the fitted concentration of half-maximal effect; for viability: series mostly up to about 46 µM
Summary of the method: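 We plated 500 myeloma cells per well, pinned in MIPE 4.0 compounds, and incubated for 48 hours at 37C. ATP was then quantified with CellTiter-Glo, with DMSO and media-only wells defining 100% and 0%.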

[2] = Quantitative High-Throughput drug screen in 47 multiple myeloma cell lines against the NCATS MIPE library collection: KMS26_JCRB cell viability assay (AID 1918975); note: nearly all actives have a fitted effect of over 45% in size; note: potency is the fitted concentration of half-maximal effect
Summary of the method: (§1)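 Myeloma cells (500 per well) were exposed to MIPE 4.0 compounds by pin transfer and incubated 48 hours at 37C, 5% CO2. Viability was read as ATP by CellTiter-Glo luminescence, normalised to DMSO (100%) and media-only (0%) wells.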

[3] = Quantitative High-Throughput drug screen in 47 multiple myeloma cell lines against the NCATS MIPE library collection: NCIH929_DSMZ cell viability assay (AID 1918978); note: nearly all actives have a fitted effect of over 35% in size; note: potency is the fitted concentration of half-maximal effect
Summary of the method: (§2)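 Plated at 500 cells per well, myeloma lines received MIPE 4.0 compounds by pin tool. Following 48 h culture at 37 °C, CellTiter-Glo luminescence gave viability relative to DMSO and media-only controls.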

[4] = Quantitative High-Throughput drug screen in 47 multiple myeloma cell lines against the NCATS MIPE library collection: KMS28PE_JCRB cell viability assay (AID 1918983); note: nearly all actives have a fitted effect of over 35% in size; note: potency is the fitted concentration of half-maximal effect
Summary of the method: as §2

[5] = Quantitative High-Throughput drug screen in 47 multiple myeloma cell lines against the NCATS MIPE library collection: KMS34_JCRB cell viability assay (AID 1918985); note: nearly all actives have a fitted effect of over 40% in size; note: potency is the fitted concentration of half-maximal effect
Summary of the method: as §2

[6] = Quantitative High-Throughput drug screen in 47 multiple myeloma cell lines against the NCATS MIPE library collection: OCIMY5_PLB cell viability assay (AID 1918988); note: nearly all actives have a fitted effect of over 65% in size; note: potency is the fitted concentration of half-maximal effect
Summary of the method: as §2

[7] = Quantitative High-Throughput drug screen in 47 multiple myeloma cell lines against the NCATS MIPE library collection: SKMM1_PLB cell viability assay (AID 1919863); conditions: SKMM1 myeloma viability, CellTiter-Glo ATP, 48 h; viability: stronger effect = lower value; note: nearly all actives have a fitted effect of over 35% in size; note: potency is the fitted concentration of half-maximal effect; for viability: series mostly up to about 46 µM
Summary of the method: as §2

[8] = Quantitative High-Throughput drug screen in 47 multiple myeloma cell lines against the NCATS MIPE library collection: XG6_PLB cell viability assay (AID 1919865); note: nearly all actives have a fitted effect of over 40% in size; note: potency is the fitted concentration of half-maximal effect
Summary of the method: as §2

[9] = Quantitative High-Throughput drug screen in 47 multiple myeloma cell lines against the NCATS MIPE library collection: KMS12BM_JCRB cell viability assay (AID 1918971); note: nearly all actives have a fitted effect of over 35% in size; note: potency is the fitted concentration of half-maximal effect
Summary of the method: as §1

[10] = Quantitative High-Throughput drug screen in 47 multiple myeloma cell lines against the NCATS MIPE library collection: KMS21BM_JCRB cell viability assay (AID 1918974); note: potency is the fitted concentration of half-maximal effect
Summary of the method: (§3)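 CellTiter-Glo luminescence (ATP) after 48 h compound exposure, 37C/5% CO2; 500 cells/well; MIPE 4.0 approved/investigational drugs pinned in; DMSO = 100%, media only = 0% viability.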

[11] = Quantitative High-Throughput drug screen in 47 multiple myeloma cell lines against the NCATS MIPE library collection: MOLP8_DSMZ cell viability assay (AID 1918977); note: nearly all actives have a fitted effect of over 45% in size
Summary of the method: as §2

[12] = Quantitative High-Throughput drug screen in 47 multiple myeloma cell lines against the NCATS MIPE library collection: LP1_DSMZ cell viability assay (AID 1918982); note: nearly all actives have a fitted effect of over 35% in size
Summary of the method: as §2

[13] = Quantitative High-Throughput drug screen in 47 multiple myeloma cell lines against the NCATS MIPE library collection: L363_DSMZ cell viability assay (AID 1918984); note: nearly all actives have a fitted effect of over 40% in size; note: potency is the fitted concentration of half-maximal effect
Summary of the method: as §2

[14] = Quantitative High-Throughput drug screen in 47 multiple myeloma cell lines against the NCATS MIPE library collection: OPM1_PLB cell viability assay (AID 1918989); note: nearly all actives have a fitted effect of over 40% in size; note: potency is the fitted concentration of half-maximal effect
Summary of the method: as §2

[15] = Quantitative High-Throughput drug screen in 47 multiple myeloma cell lines against the NCATS MIPE library collection: KMS20_JCRB cell viability assay (AID 1918973); note: nearly all actives have a fitted effect of over 45% in size; note: potency is the fitted concentration of half-maximal effect
Summary of the method: as §3

[16] = Quantitative High-Throughput drug screen in 47 multiple myeloma cell lines against the NCATS MIPE library collection: MM1S_ATCC cell viability assay (AID 1918980); note: nearly all actives have a fitted effect of over 45% in size; note: potency is the fitted concentration of half-maximal effect
Summary of the method: as §2

[17] = Quantitative High-Throughput drug screen in 47 multiple myeloma cell lines against the NCATS MIPE library collection: MM1R_ATCC cell viability assay (AID 1918981); note: nearly all actives have a fitted effect of over 35% in size; note: potency is the fitted concentration of half-maximal effect
Summary of the method: as §2

[18] = Quantitative High-Throughput drug screen in 47 multiple myeloma cell lines against the NCATS MIPE library collection: OCIMY7_PLB cell viability assay (AID 1918987); note: nearly all actives have a fitted effect of over 65% in size; note: potency is the fitted concentration of half-maximal effect
Summary of the method: as §2

[19] = Quantitative High-Throughput drug screen in 47 multiple myeloma cell lines against the NCATS MIPE library collection: U266_ATCC cell viability assay (AID 1919864); note: nearly all actives have a fitted effect of over 35% in size; note: potency is the fitted concentration of half-maximal effect
Summary of the method: as §2

[20] = Quantitative High-Throughput drug screen in 47 multiple myeloma cell lines against the NCATS MIPE library collection: MMM1_PLB cell viability assay (AID 1918976); conditions: MMM1 myeloma cells viability, CellTiter-Glo, 48 h
Summary of the method: as §2

CC(NC(C)(C)C)C(=O)c1cccc(Cl)c1 (configuration not stated)
inactive: Potency [1] | Potency [2] | Potency [3] | Potency [4] | Potency [5] | viability [7] 112% | Potency [8]
active: Potency [6] 13.2 µM

C[C@]12CC[C@@H]3c4ccc(OC(=O)N(CCCl)CCCl)cc4CC[C@H]3[C@@H]1CC[C@@H]2OP(=O)(O)O
inactive: Potency [9] | Potency [10] | outcome [11] | Potency [3] | outcome [12] | Potency [13] | Potency [5] | Potency [14] | Potency [8]

CN1C(=O)CCS(=O)(=O)C1c1ccc(Cl)cc1 (configuration not stated)
inactive: Potency [9] | Potency [1] | Potency [15] | Potency [2] | outcome [11] | Potency [17] | outcome [12] | Potency [4] | Potency [13] | Potency [5] | Potency [18] | Potency [6] | Potency [14] | viability [7] 109% | Potency [19]
active: Potency [3] 20.9 µM | Potency [16] 18.7 µM | Potency [8] 18.7 µM

O=C(O)CCCc1ccc(N(CCCl)CCCl)cc1
active: Potency [17] 23.5 µM | Potency [18] 4.69 µM | Potency [8] 11.8 µM
inactive: Potency [1] | Potency [10] | Potency [6] | Potency [19]

CN1C(=O)COc2c(C(=O)NC3CN4CCC3CC4)cc(Cl)cc21 (configuration not stated)
inactive: Potency [9] | Potency [1] | Potency [2] | outcome [11] | Potency [3] | Potency [17] | outcome [12] | Potency [4] | Potency [14] | viability [7] 152% | Potency [19] | Potency [8]

CC(C)C[C@H](CN)CC(=O)O
active: Potency [9] 9.35 µM | Potency [20] 11.8 µM
inactive: Potency [1] | Potency [2] | outcome [11] | Potency [3] | Potency [17] | outcome [12] | Potency [4] | Potency [5] | Potency [14] | Potency [8]

C[C@]12CCC(=O)C=C1CC[C@@H]1[C@H]3CC[C@](C)(O)[C@@]3(C)CC[C@@H]12
active: Potency [9] 34 µM | Potency [1] 15.2 µM | Potency [16] 38.2 µM | Potency [18] 30.3 µM | Potency [6] 48.1 µM | Potency [7] 30.3 µM | Potency [19] 38.2 µM
inactive: Potency [3] | Potency [4] | Potency [14]

CCC1(c2ccc(N)cc2)CCC(=O)NC1=O (configuration not stated)
active: Potency [20] 0.743 µM | Potency [19] 1.32 µM
inactive: Potency [1] | Potency [2] | outcome [11] | Potency [3] | Potency [16] | Potency [17] | outcome [12] | Potency [4] | Potency [5] | Potency [6] | Potency [14] | Potency [8]

O=P1(N(CCCl)CCCl)NCCCO1 (configuration not stated)
inactive: Potency [16] | outcome [12] | Potency [8]
active: Potency [1] 8.33 µM | Potency [10] 14.8 µM | Potency [20] 2.35 µM | Potency [3] 8.33 µM | Potency [13] 10.5 µM | Potency [14] 13.2 µM

COc1cc(OC)c(OC)cc1C=O
inactive: Potency [1] | Potency [15] | Potency [10] | Potency [2] | Potency [3] | Potency [17] | outcome [12] | Potency [4] | Potency [13] | Potency [5] | Potency [6] | Potency [14]

CC(C)c1cccc(C(C)C)c1O
active: Potency [16] 8.33 µM
inactive: Potency [15] | outcome [11] | Potency [3] | Potency [17] | outcome [12] | Potency [4] | Potency [5] | Potency [14] | viability [7] 119% | Potency [19] | Potency [8]

C[C@](O)(CS(=O)(=O)c1ccc(F)cc1)C(=O)Nc1ccc(C#N)c(C(F)(F)F)c1
active: Potency [9] 26.4 µM | Potency [15] 833 nM | Potency [10] 6.62 µM | Potency [2] 4.69 µM | Potency [3] 0.296 µM | Potency [16] 0.372 µM | Potency [17] 2.35 µM | Potency [4] 26.4 µM | Potency [18] 0.469 µM | Potency [6] 0.372 µM | Potency [14] 1.87 µM | Potency [19] 0.935 µM | Potency [8] 0.148 µM

C[C@]12CC[C@H]3[C@@H](CC[C@@]45O[C@H]4C(O)=C(C#N)C[C@]35C)[C@H]1CC[C@H]2O
inactive: Potency [9] | Potency [15] | Potency [3] | outcome [12] | Potency [4] | Potency [13] | Potency [14] | Potency [8]
active: Potency [16] 1.48 µM | Potency [5] 16.6 µM | Potency [18] 5.26 µM
